Test results taken from paper PMC12864922, “TDP-43 directly inhibits mRNA accumulation in neurites through modulation of mRNA stability”.
Over roughly 9,900 sequences, “r (bound/input frequency ratio)” has its median near 0.7; the highest 2% begin near 6.5. Shown is part of a subset that was picked to be rich in the highest values.

B1: ENSMUSG00000004113.145|Cacna1b (ssRNA)
RNA: GGGAGUUCUACAGUCCGACGAUCGCUUCGAUAUCCGCAUGCUAAAAUAGCACAUGUAUGUAGAGAUGCGCUCAAGGGCCUGCCUUUCACCUACACUGUCACCAUAACAGGGACCAAAUCUGGAGGAUGUCCUUGCUGUUGAUUCUGGUUUUCAGUCACAACACUUUCACUGUUUGUCAUUUCUAUGUAGUUGAUCUAGAAAAAGCAGAAAUCAAAACAGGAAAGGAAAUGUUUGUGUAACUUUAAAAAAAAAGUCAACAUGUAGGAAGGUCUCCAUUUUGCAUUGUUUCUGUGUCUUGUAUGCCUCUUGCGGUCGCACUAGUGUGGAAUUCUCGGGUGUCAAGG
B2: ENSMUSG00000031028.502|Tub|9:15;46:52 (ssRNA)
RNA: GGGAGUUCUACAGUCCGACGAUCGCUUCGAUAUCCGCAUGCUACAAGUAAGCACACACCCUCUGGGAAGACAGGAGUCGGAAGCCAAGCACACACGCAACAGUCUGGAAGAGAGCUUUUGGUAAUCAUACCGUCUUCAGUGACAAGGCAACAAUGCUGUAAAGUGGGUUUGUUUGGUUUUGUUUUUUCUUUCUCUUUUAUGGAAAUGGCAGGUCUAUUUGCCUCAAACGUUAUGUAGAAGUAGUUCUAAGUUUAACAAGCAAUAGAGAUGACUGCUUAGCUAGGAUCUGCAGGGAGCUCUGCUCUCUUGCGGUCGCACUAGUGUGGAAUUCUCGGGUGUCAAGG
B3: ENSMUSG00000031028.254|Tub|5:10 (ssRNA)
RNA: GGGAGUUCUACAGUCCGACGAUCGCUUCGAUAUCCGCAUGCUAUGCCACACACCCAUCUGUGAGAAGCUUCUUGGAGCUGAGACACCAGAGGGAAGCAAAGAGCAUUUAGACAUUGCUUUUUGCUUUGAAAUAGAUAUGUUUGGAAACGCUAAGUAGAAGUUUAAAAAGUAGAGUCAUGUAGAGUCAUGCUUUGAAUAUGUGGGUCAUGCUUUAGAUAUGAAGAGGCUAUGCAGGUAAGGAGGCUGGAUUGAUGUAAAUGGAAGUAGUACUUUAAGAAAGCUCUAGAUUUCCCAGGUUGGACACUCUUGCGGUCGCACUAGUGUGGAAUUCUCGGGUGUCAAGG
B4: ENSMUSG00000090935.680|Synj2bp|248:252 (ssRNA)
RNA: GGGAGUUCUACAGUCCGACGAUCGCUUCGAUAUCCGCAUGCUAUUGAGAUUCACCACUGUCAGGAGCUCUCUCUCUCUGCUUAGAAUCAUCCAGACAGCGGGCUGGUCAGCCCACAUUAAAUAAGAACAUGUGGGACUAGAAUUCAGUCAACAAUGACAUGUUUCAUCAGGUGGUUAAAAUGUACAGAUUCUGUUGGAAAUGUUCCAUGGUAUUUCAAUAGCCAGAAUGAAGAACUGGGCUAAGUCCAGAGCUCUGCUCUCUGAGCAUCUGCCCCAGAUACAGAGGCAGACAUACAAGUGGAACUCUUGCGGUCGCACUAGUGUGGAAUUCUCGGGUGUCAAGG
B5: ENSMUSG00000031028.418|Tub|70:74;204:208;210:222;228:242 (ssRNA)
RNA: GGGAGUUCUACAGUCCGACGAUCGCUUCGAUAUCCGCAUGCUAGCAAAUUGGUGAGAAGAGCAGCCUAGUCUGUAAGAGUGCAGGGCAGCUGGAACCUUAGGCAGCUCCUCUCAUACCUACCGGCUCCACACCCUAACACUCUCCACCCUCUGCUCCAAACCAGUUCUUCUGCAGAGUGGUGAUGUUAGCUUCCCCAGCUCCUCUCCAAGUCUAGCUUUUUCUGUCCUUCUGGCUCCAAGGUGCUCACACACACACACACACACACUGUCACACACACACACACACGAGGAAAGGGCAAUCUGCUCUUGCGGUCGCACUAGUGUGGAAUUCUCGGGUGUCAAGG
B6: ENSMUSG00000031028.409|Tub (ssRNA)
RNA: GGGAGUUCUACAGUCCGACGAUCGCUUCGAUAUCCGCAUGCUAACAGGAAGAUCCCUUACCCCUCAUCCCCUCUUCUUUUUGGUCCUUGGCUGGGUAGCAAAUUGGUGAGAAGAGCAGCCUAGUCUGUAAGAGUGCAGGGCAGCUGGAACCUUAGGCAGCUCCUCUGUAUGCUACCGGCUCCACACCCUAACACUCUCCACCCUCUGCUCCAAACCAGUUCUUCUGCAGAGUGGUGAUGUUAGCUUCCCCAGCUCCUCUCCAAGUCUAGCUUUUUCUGUCCUUCUGGCUCCAAGGUGCUCUGUCUCUUGCGGUCGCACUAGUGUGGAAUUCUCGGGUGUCAAGG
B7: ENSMUSG00000031028.420|Tub (ssRNA)
RNA: GGGAGUUCUACAGUCCGACGAUCGCUUCGAUAUCCGCAUGCUAGAAGAGCAGCCUAGUCUGUAAGAGUGCAGGGCAGCUGGAACCUUAGGCAGCUCCUCUGUAUGCUACCGGCUCCACACCCUAACACUCUCCACCCUCUGCUCCAAACCAGUUCUUCUGCAGAGUGGUGAUGUUAGCUUCCCCAGCUCCUCUCCAAGUCUAGCUUUUUCUGUCCUUCUGGCUCCAAGGUGCUCUGUGUCUGUGUGUGUGUGUCUGUCUGUGUGUGUGUGUGUCGAGGAAAGGGCAAUCUGCAAACAAUGAACCUCUUGCGGUCGCACUAGUGUGGAAUUCUCGGGUGUCAAGG
B8: ENSMUSG00000031028.417|Tub (ssRNA)
RNA: GGGAGUUCUACAGUCCGACGAUCGCUUCGAUAUCCGCAUGCUAUGGGUAGCAAAUUGGUGAGAAGAGCAGCCUAGUCUGUAAGAGUGCAGGGCAGCUGGAACCUUAGGCAGCUCCUCUGUAUGCUACCGGCUCCACACCCUAACACUCUCCACCCUCUGCUCCAAACCAGUUCUUCUGCAGAGUGGUGAUGUUAGCUUCCCCAGCUCCUCUCCAAGUCUAGCUUUUUCUGUCCUUCUGGCUCCAAGGUGCUCUGUGUCUGUGUGUGUGUGUCUGUCUGUGUGUGUGUGUGUCGAGGAAAGGGCCUCUUGCGGUCGCACUAGUGUGGAAUUCUCGGGUGUCAAGG
B9: ENSMUSG00000031028.419|Tub (ssRNA)
RNA: GGGAGUUCUACAGUCCGACGAUCGCUUCGAUAUCCGCAUGCUAUGGUGAGAAGAGCAGCCUAGUCUGUAAGAGUGCAGGGCAGCUGGAACCUUAGGCAGCUCCUCUGUAUGCUACCGGCUCCACACCCUAACACUCUCCACCCUCUGCUCCAAACCAGUUCUUCUGCAGAGUGGUGAUGUUAGCUUCCCCAGCUCCUCUCCAAGUCUAGCUUUUUCUGUCCUUCUGGCUCCAAGGUGCUCUGUGUCUGUGUGUGUGUGUCUGUCUGUGUGUGUGUGUGUCGAGGAAAGGGCAAUCUGCAAACACUCUUGCGGUCGCACUAGUGUGGAAUUCUCGGGUGUCAAGG
B10: ENSMUSG00000031028.416|Tub (ssRNA)
RNA: GGGAGUUCUACAGUCCGACGAUCGCUUCGAUAUCCGCAUGCUACUUGGCUGGGUAGCAAAUUGGUGAGAAGAGCAGCCUAGUCUGUAAGAGUGCAGGGCAGCUGGAACCUUAGGCAGCUCCUCUGUAUGCUACCGGCUCCACACCCUAACACUCUCCACCCUCUGCUCCAAACCAGUUCUUCUGCAGAGUGGUGAUGUUAGCUUCCCCAGCUCCUCUCCAAGUCUAGCUUUUUCUGUCCUUCUGGCUCCAAGGUGCUCUGUGUCUGUGUGUGUGUGUCUGUCUGUGUGUGUGUGUGUCGAGGACUCUUGCGGUCGCACUAGUGUGGAAUUCUCGGGUGUCAAGG
B11: ENSMUSG00000031028.421|Tub (ssRNA)
RNA: GGGAGUUCUACAGUCCGACGAUCGCUUCGAUAUCCGCAUGCUACAGCCUAGUCUGUAAGAGUGCAGGGCAGCUGGAACCUUAGGCAGCUCCUCUGUAUGCUACCGGCUCCACACCCUAACACUCUCCACCCUCUGCUCCAAACCAGUUCUUCUGCAGAGUGGUGAUGUUAGCUUCCCCAGCUCCUCUCCAAGUCUAGCUUUUUCUGUCCUUCUGGCUCCAAGGUGCUCUGUGUCUGUGUGUGUGUGUCUGUCUGUGUGUGUGUGUGUCGAGGAAAGGGCAAUCUGCAAACAAUGAACAGAAGUCUCUUGCGGUCGCACUAGUGUGGAAUUCUCGGGUGUCAAGG
B12: ENSMUSG00000031028.419|Tub|64:68;198:202;204:216;222:236 (ssRNA)
RNA: GGGAGUUCUACAGUCCGACGAUCGCUUCGAUAUCCGCAUGCUAUGGUGAGAAGAGCAGCCUAGUCUGUAAGAGUGCAGGGCAGCUGGAACCUUAGGCAGCUCCUCUCAUACCUACCGGCUCCACACCCUAACACUCUCCACCCUCUGCUCCAAACCAGUUCUUCUGCAGAGUGGUGAUGUUAGCUUCCCCAGCUCCUCUCCAAGUCUAGCUUUUUCUGUCCUUCUGGCUCCAAGGUGCUCACACACACACACACACACACUGUCACACACACACACACACGAGGAAAGGGCAAUCUGCAAACACUCUUGCGGUCGCACUAGUGUGGAAUUCUCGGGUGUCAAGG
B13: ENSMUSG00000031028.418|Tub (ssRNA)
RNA: GGGAGUUCUACAGUCCGACGAUCGCUUCGAUAUCCGCAUGCUAGCAAAUUGGUGAGAAGAGCAGCCUAGUCUGUAAGAGUGCAGGGCAGCUGGAACCUUAGGCAGCUCCUCUGUAUGCUACCGGCUCCACACCCUAACACUCUCCACCCUCUGCUCCAAACCAGUUCUUCUGCAGAGUGGUGAUGUUAGCUUCCCCAGCUCCUCUCCAAGUCUAGCUUUUUCUGUCCUUCUGGCUCCAAGGUGCUCUGUGUCUGUGUGUGUGUGUCUGUCUGUGUGUGUGUGUGUCGAGGAAAGGGCAAUCUGCUCUUGCGGUCGCACUAGUGUGGAAUUCUCGGGUGUCAAGG

The binders below were run against TDP-43 (Homo sapiens, UniProt Q13148 1-414) (assay: RNA Bind-n-Seq with designed 260-mer pool; 25 mM Tris-HCl, 150 mM KCl, 3 mM MgCl2, BSA (printed 500 mg/mL), 20 units/mL SUPERase IN; pH not stated; 500 nM RNA pool, 1 h, 4 C; TDP-43 5, 50, 500 nM; high values mean tight binding). Details: protein: recombinant; tags: SBP (GST cleaved off with PreScission; pGEX-GST-SBP).
Chain of TDP-43 (Q13148 whole entry): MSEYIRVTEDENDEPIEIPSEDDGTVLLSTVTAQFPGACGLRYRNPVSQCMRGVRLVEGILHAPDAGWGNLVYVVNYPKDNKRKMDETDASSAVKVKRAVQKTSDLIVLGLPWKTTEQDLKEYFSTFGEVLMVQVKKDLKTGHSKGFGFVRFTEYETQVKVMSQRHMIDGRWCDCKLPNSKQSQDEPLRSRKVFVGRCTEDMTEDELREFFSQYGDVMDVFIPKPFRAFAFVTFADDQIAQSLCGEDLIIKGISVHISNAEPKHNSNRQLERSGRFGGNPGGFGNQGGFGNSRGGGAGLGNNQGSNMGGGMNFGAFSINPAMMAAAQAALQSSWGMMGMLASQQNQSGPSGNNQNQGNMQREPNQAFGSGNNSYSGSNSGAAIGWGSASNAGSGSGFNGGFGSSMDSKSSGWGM
Outline: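 Recombinant SBP-tagged TDP-43 at 5, 50 or 500 nM was captured on streptavidin beads, then incubated 1 h at 4 °C with 500 nM of an in vitro-transcribed 260-nt 3′ UTR oligo pool in 25 mM Tris-HCl, 150 mM KCl, 3 mM MgCl2, BSA and SUPERase IN. Bound RNA was washed, eluted with biotin, reverse transcribed, PCR-amplified and sequenced. Binding is R, each oligo's mapped-read-normalized abundance in the bound sample divided by its abundance in input. Duplicates used two independent protein batches.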

Point of comparison: B1, binding signal 0.241 R (bound/input frequency ratio). Against it:
- B2 — higher, 0.277 R (bound/input frequency ratio)
- B3 — higher, 1.12 R (bound/input frequency ratio)
- B4 — lower, 0.197 R (bound/input frequency ratio)
- B5 — higher, 3.24 R (bound/input frequency ratio)
- B6 — higher, 0.927 R (bound/input frequency ratio)
- B7 — higher, 7.33 R (bound/input frequency ratio)
- B8 — higher, 6.83 R (bound/input frequency ratio)
- B9 — higher, 5.95 R (bound/input frequency ratio)
- B10 — higher, 6.14 R (bound/input frequency ratio)
- B11 — higher, 5.82 R (bound/input frequency ratio)
- B12 — higher, 3.42 R (bound/input frequency ratio)
- B13 — higher, 7.04 R (bound/input frequency ratio)
